# Inconclusive results are not listed. A call without a number means that no potency is given here. Activity calls are given as the source filed them. Unless noted, calls follow the shape of the dose curve; as a rule, active = well fitted curve in the direction sought with a large enough effect; inconclusive = small, poorly fitted or top-dose-only effect, or another doubt; inactive = no such curve, though single readings can be large; an effect the other way counts as inactive or inconclusive.
# Key:
# [1] = target: Mitogen-activated protein kinase 10 (Mus musculus) (UniProt Q61831); experiment: JNK3 AlphaScreen Assay (AID 530; active = well fitted curve in either direction with a large enough effect, not every such curve was filed as active;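 also: kinase came from lysate of stimulated human HepG2 cells; signal reports phosphorylation of biotinylated GST-cJun 1-79 at Ser73 with 10 µM ATP; series mostly up to about 57 µM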)
# How it was run: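 Activity was read by AlphaScreen after JNK3-containing HepG2 lysate (cytokine pre-activated) phosphorylated biotinylated GST-cJun with 10 uM ATP at room temperature. Phospho-Ser73 cJun antibody with Protein-A acceptor beads provided detection.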
# [2] = Confirmation and Secondary Assay for Modulators of Hemoglobin Beta Chain Splicing at IVS2 654 locus (AID 910);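 also: HeLa cells stably carrying EGFP split by mutant beta-globin IVS2-654 intron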
# How it was run: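 HeLa cells stably expressing EGFP interrupted by β-globin IVS2-654 intron, seeded overnight in Opti-MEM/2% FCS, then treated 2 days at 37 °C. Restored splicing read as total peak GFP intensity per well by laser scanning cytometry (488 nm excitation, 500–520 nm emission); 500 nM antisense PNA as control.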
# [3] = Confirmation and Secondary Assay for Modulators of Hemoglobin Beta Chain Splicing at IVS2 705 locus (AID 930);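 also: HeLa cells stably expressing the EGFP-705 splicing reporter; GFP fluorescence per well restored by corrected splicing of the IVS2-705 intron in EGFP; series mostly up to about 46 µM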
# How it was run: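 First, HeLa EGFP-705 cells are seeded at 500/well in Optimem with 2% FCS and left overnight. Next, compound or DMSO is added for 2 days. Finally wells are laser-scanned and total peak GFP intensity scored.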
# [4] = target: Ubiquitin carboxyl-terminal hydrolase 1 (Homo sapiens) (UniProt O94782); experiment: Inhibitors of USP1/UAF1: Pilot qHTS (AID 504865);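 also: rhodamine fluorescence freed from ubiquitin-rhodamine substrate followed over time; top concentration of the series differs between compounds; nearly all actives have a fitted effect of over 35% in size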
# Sequence of Ubiquitin carboxyl-terminal hydrolase 1 (Homo sapiens) (O94782 whole entry, looked up): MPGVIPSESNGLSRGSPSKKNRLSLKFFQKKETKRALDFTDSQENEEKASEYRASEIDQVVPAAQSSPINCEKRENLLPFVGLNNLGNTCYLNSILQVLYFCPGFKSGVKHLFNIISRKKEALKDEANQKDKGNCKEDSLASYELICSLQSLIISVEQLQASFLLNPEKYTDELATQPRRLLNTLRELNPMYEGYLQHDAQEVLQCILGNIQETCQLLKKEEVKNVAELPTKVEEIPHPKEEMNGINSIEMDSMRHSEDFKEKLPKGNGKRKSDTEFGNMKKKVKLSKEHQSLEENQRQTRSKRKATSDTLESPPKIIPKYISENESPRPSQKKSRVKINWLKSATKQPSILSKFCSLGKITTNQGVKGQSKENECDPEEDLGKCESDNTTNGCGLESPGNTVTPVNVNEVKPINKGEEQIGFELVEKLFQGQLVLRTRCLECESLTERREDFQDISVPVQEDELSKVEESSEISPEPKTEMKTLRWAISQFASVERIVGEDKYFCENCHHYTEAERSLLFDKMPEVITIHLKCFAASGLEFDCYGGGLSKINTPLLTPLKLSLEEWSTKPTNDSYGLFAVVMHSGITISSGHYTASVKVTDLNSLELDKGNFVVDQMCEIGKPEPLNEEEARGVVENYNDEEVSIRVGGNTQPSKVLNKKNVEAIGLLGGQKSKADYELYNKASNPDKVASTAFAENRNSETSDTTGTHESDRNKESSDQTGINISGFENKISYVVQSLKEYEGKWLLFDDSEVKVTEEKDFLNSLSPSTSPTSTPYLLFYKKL
# How it was run: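 Kinetic fluorescence assay: 1nM USP1/UAF1, 15 min compound preincubation, then 150nM Ub-Rho; 480/540 nm.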
# [5] = target: Cytochrome P450 3A4 (Homo sapiens) (UniProt P08684); experiment: qHTS Assay for Activators of Cytochrome P450 3A4 (AID 885); also: nearly all actives have a fitted effect of over 65% in size
# Sequence of Cytochrome P450 3A4 (Homo sapiens) (P08684 whole entry, looked up): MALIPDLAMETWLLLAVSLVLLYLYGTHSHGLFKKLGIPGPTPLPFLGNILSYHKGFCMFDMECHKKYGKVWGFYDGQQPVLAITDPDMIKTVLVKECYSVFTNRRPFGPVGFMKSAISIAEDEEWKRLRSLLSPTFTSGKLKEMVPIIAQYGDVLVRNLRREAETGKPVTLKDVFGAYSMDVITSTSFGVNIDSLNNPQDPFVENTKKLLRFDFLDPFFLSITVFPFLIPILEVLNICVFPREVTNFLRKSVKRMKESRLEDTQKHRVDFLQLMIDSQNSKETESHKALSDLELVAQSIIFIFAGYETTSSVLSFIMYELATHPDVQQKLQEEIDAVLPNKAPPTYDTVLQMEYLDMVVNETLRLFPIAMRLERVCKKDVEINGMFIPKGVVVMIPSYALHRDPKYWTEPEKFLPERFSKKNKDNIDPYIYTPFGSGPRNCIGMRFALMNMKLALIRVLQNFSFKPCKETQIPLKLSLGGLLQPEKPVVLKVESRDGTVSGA
# How it was run: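 Luminescent readout of luciferin formed from 25 uM Luciferin-PPXE (KM level) by 20 nM CYP3A4 in 200 mM KPO4, with 60 min NADPH-driven reaction at room temperature after 10 min compound exposure. Ketoconazole (57 uM) defined 100% inhibition.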
compound,measurement,setting,value
COC(=O)C1(Cc2ccccc2)C=C2C(=C(c3ccccc3)C(=O)C2C)CN1 (stereo unspecified),outcome,[1],inactive
NC(N)=Nc1nc(CSCC/C(N)=N\S(N)(=O)=O)cs1,outcome,[2],inactive
same,outcome,[3],inactive
same,Potency,[4],inactive
OC1C=C2CCN3Cc4cc5c(cc4C(C1O)C23)OCO5 (stereo unspecified),outcome,[2],inactive
same,outcome,[3],inactive
same,Potency,[4],inactive
COc1cc(C2c3cc4c(cc3C(OC3OC5COC(C)O[C@@H]5C(O)C3O)C3COC(=O)C23)OCO4)cc(OC)c1O (stereo partly specified),outcome,[2],inactive
same,outcome,[3],inactive
same,Potency,[4],inactive
CCCN1CC(CSC)C[C@H]2c3cccc4[nH]cc(c34)C[C@H]21 (stereo partly specified),Potency,[5],inactive
same,outcome,[2],inactive
same,outcome,[3],inactive
same,Potency,[4],inactive
C[N+]1(C)C2CC(OC(=O)C(CO)c3ccccc3)CC1C1OC12 (stereo unspecified),outcome,[2],inactive
same,outcome,[3],inactive
same,Potency,[4],inactive
COC(=O)[C@@]1(Cc2ccc(F)cc2)[C@H]2c3cc(C(=O)N(C)C)n(Cc4ccc(OC)c(OC)c4)c3C[C@H]2CN1C(=O)c1ccccc1,outcome,[1],inactive
CCCC[C@H]1C[C@@H]1[C@@H]1N(C(C)=O)[C@H](c2cccc(OC)c2)CC12CC2,outcome,[1],inactive
CC1(C(=O)O)C=CCN1C(=O)c1ccccc1 (stereo unspecified),outcome,[1],inactive
COc1ccc2nc3c(c(-c4ccccc4)c2c1)CCC3,outcome,[1],inactive
COc1ccc2c3c1OC1CC(O)C=C[C@@]31CCN(C)C2 (stereo partly specified),outcome,[3],inactive
same,Potency,[4],inactive
CCCC/C=C/C(NC(=O)c1ccc(C(=O)OC)cc1)c1ccccc1 (stereo unspecified),outcome,[1],inactive
COC(=O)[C@@]1(Cc2ccc(OC)cc2)[C@H]2c3cc(C(=O)N4CCCC4)n(Cc4ccc(OC)c(OC)c4)c3C[C@H]2CN1C(=O)c1ccccc1,outcome,[1],inactive
COCCn1c(C(=O)N2CCCC2)cc2c1C[C@H]1CN(C(=O)c3ccccc3)[C@@](Cc3ccc(OC)cc3)(C(=O)OC)[C@@H]21,outcome,[1],inactive

# Reference: PubChem BioAssay (NCATS)
